“And” between values parts separate entries of the source, which are not always exact repeats. Equal entries are not always repeated. Records with an inconclusive call do not appear. The source made the active and inactive calls. Unless noted, calls come from the whole dose curve; as a rule, active = well fitted curve in the direction sought with a large enough effect; inconclusive = small, poorly fitted or top-dose-only effect, or another doubt; inactive = no such curve, though single readings can be large; an effect the other way counts as inactive or inconclusive.
Columns and labels:
[1] = Cell Viability - BJ (AID 421; calls by dose curve;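 note: potency is the fitted concentration of half-maximal effect; cells exposed to compound for 40 hours at 37 °C before readout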); conditions: BJ fibroblast viability, qHTS
In short: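 Cytotoxicity in human BJ foreskin fibroblasts is scored as loss of cellular ATP after a 40-hour exposure, measured by luciferase luminescence. Controls are DMSO and 100 uM tamoxifen.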

[2] = Cell Viability - HepG2 (AID 433; calls by dose curve;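 note: potency is the fitted concentration of half-maximal effect; potency for ATP loss meaning cytotoxicity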); conditions: qHTS
In short: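 In this qHTS format, a 40 h, 37 °C compound incubation of HepG2 cells in complete medium precedes a 20 min CellTiter-Glo step at room temperature. Tamoxifen and doxorubicin serve as positive controls; Hill-equation fits yield AC50.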

[3] = Cell Viability - NIH 3T3 (AID 541); conditions: NIH 3T3 cell viability, qHTS; activity change, negative = cytotoxicity: at 92.2 µM (top of the series);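 note: plate controls were DMSO alone for no effect and tamoxifen positive control for full effect; nearly all actives have a fitted effect of over 25% in size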
In short: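 AC50 values reflect concentration-dependent loss of intracellular ATP in NIH 3T3 cells after 40 hr treatment in complete culture medium, quantified by luciferase-based luminescence.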

[4] = Cell Viability - HUV-EC-C (AID 542); conditions: HUV-EC-C endothelial cell viability, qHTS; series mostly up to 92.2 µM; note: % is set by controls: 0 for no effect and ±100 for the full control effect; nearly all actives have a fitted effect of over 35% in size
In short: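 Decrease in cellular ATP, quantified by luciferase luminescence, reflects toxicity in normal human vascular endothelial HUV-EC-C cells given compound for 40 hr in complete culture medium. Values are AC50s from concentration-response curves.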

[5] = Cell Viability - Renal Proximal Tubule (AID 545); conditions: renal proximal tubule cells viability; at 91.7 µM (top of the series), primary cells of rat origin unless noted; note: nearly all actives have a fitted effect of over 40% in size
In short: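 In this qHTS format, normal rat kidney-derived proximal tubule cells in complete culture medium receive compound titrations, then sit 40 hours at 37 °C before luciferase-based ATP quantitation; potency is reported as AC50 from concentration-response curves.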

[6] = Cellular Toxicity (caspase-3) HepG2 (AID 654); conditions: HepG2 caspase-3 activation, luminescence, 0% = DMSO only, 100% = tamoxifen; series mostly up to 92.2 µM;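 note: cells exposed to compound for 16 hours before reading; 0% = DMSO alone and 100% = caspase signal from 100 µM tamoxifen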
In short: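 qHTS, HepG2, 1500 cells/well, complete medium; cpd 16 h 37 °C; Caspase-Glo 3/7, 20 min RT; lum. Norm: DMSO vs 100 uM tamoxifen; AC50 Hill fit.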

[7] = Cellular Toxicity (caspase-3) HUV-EC-C (AID 656); conditions: HUV-EC-C cells, caspase-3 activation (apoptosis), vehicle = 0, 100 µM tamoxifen = 100%; series mostly up to 92.2 µM
In short: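 Concentration-dependent caspase 3/7 induction was assessed in HUV-EC-C cells exposed for 16 hours. Data scaled between DMSO and tamoxifen (100 uM) controls.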

[8] = Cellular Toxicity (caspase-3) SHSY5Y (AID 657); conditions: SH-SY5Y caspase-3 activation, DMSO zero, 10 µM staurosporine = 100%; series mostly up to 91.7 µM
In short: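 Readout: caspase-cleaved peptide-aminoluciferin substrate driving luciferase light in SH-SY5Y neuroblastoma cells after 16 h treatment. Response normalized to DMSO and 10 uM staurosporine controls.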

[9] = Cellular Toxicity (caspase-3) BJ (AID 658); conditions: BJ fibroblasts, luminescence, normalized: DMSO 0%, staurosporine 100%; series mostly up to 91.7 µM
In short: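 Readout: Caspase-Glo 3/7 luminescence increase in BJ cells after 16 hr treatment at 37 °C. Staurosporine and tamoxifen served as positive controls; AC50 values came from Hill modelling of data normalized to DMSO and 10 uM staurosporine.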

[10] = Cellular Toxicity (caspase-3) MRC-5 (AID 659); conditions: MRC-5 cells, luminescence, normalized: DMSO 0%, 10 µM staurosporine 100%; series mostly up to 91.7 µM
In short: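 Concentration-dependent caspase 3/7 activation is measured in human normal lung fibroblasts (MRC-5) following 16-hour treatment. AC50 values come from standard Hill-equation modeling of luminescence normalized to DMSO and 10 uM staurosporine.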

[11] = Cellular Toxicity (caspase-3) SK-N-SH (AID 661); conditions: SK-N-SH caspase-3 activation, qHTS, DMSO as zero, staurosporine as full; series mostly up to 91.7 µM
In short: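 Caspase 3/7 activation is measured as a luminescence increase from aminoluciferin released by substrate cleavage in SK-N-SH cells after 16 hr compound treatment; values are AC50 from concentration-response curves.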

[12] = Cellular Toxicity (caspase-3) H-4-II-E (AID 663); conditions: H-4-II-E rat hepatoma, scaled: DMSO 0%, 100 µM tamoxifen 100%; series mostly up to 92.2 µM;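 note: cells exposed to compound for 16 hr before readout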
In short: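 Apoptosis induction is scored as increased luminescence from caspase 3/7 substrate cleavage in rat hepatoma H-4-II-E cells exposed to compound for 16 hr. Activity is scaled between DMSO and 100 uM tamoxifen.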

[13] = Cellular Toxicity (caspase-3) NIH 3T3 (AID 666); conditions: NIH 3T3 caspase-3 activation, apoptosis/toxicity, 0% DMSO, 100% is 100 µM tamoxifen; series mostly up to 92.2 µM;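 note: caspase signal read after 16 h compound exposure; 0% = DMSO basal and 100% = 100 µM tamoxifen stimulation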
In short: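 Concentration-response qHTS in NIH 3T3 mouse fibroblasts scores caspase-3/7 activation as rising luminescence after 16 hr compound exposure. Signals are scaled between DMSO-only and 100 uM tamoxifen.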

[14] = Cell Viability - LYMP2-025 (AID 976); conditions: LYMP2-025 lymphoblastoid cell viability; series mostly up to 92.2 µM;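 note: cells exposed to compound for 24 h at 37 °C; plate controls were DMSO only for no effect and tetraoctylammonium bromide control for full effect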
In short: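 In qHTS format, LYMP2-025 lymphoblastoid cells in complete culture medium received compound for 24 hr; ATP-based CellTiter-Glo signal gave viability, with AC50 derived by Hill equation.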

[15] = biological target: Tumor necrosis factor (Homo sapiens) (UniProt P01375); assay: qHTS assay to identify small molecules that stimulate Tumor Necrosis Factor-alpha (TNF-alpha) secretion (AID 651757; active = well fitted curve in the direction sought with a large enough effect in the signal ratio; the % refers to the signal ratio; note: 0% is about no effect); conditions: Human cells, HTRF 665/615 ratio; series mostly up to 92.2 µM
Chain of Tumor necrosis factor (Homo sapiens) (P01375 whole entry, looked up): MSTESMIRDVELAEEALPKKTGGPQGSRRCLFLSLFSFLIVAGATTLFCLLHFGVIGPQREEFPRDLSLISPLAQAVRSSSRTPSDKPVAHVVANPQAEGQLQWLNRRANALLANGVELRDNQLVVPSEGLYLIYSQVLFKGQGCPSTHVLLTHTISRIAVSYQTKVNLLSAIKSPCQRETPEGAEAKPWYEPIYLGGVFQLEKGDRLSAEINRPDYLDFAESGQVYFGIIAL
In short: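 Secreted TNF-alpha from compound-treated THP-1 cells (17 hrs, 37 C) was quantified with a homogeneous time-resolved fluorescence antibody assay.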

[16] = qHTS assay for small molecule agonists of the antioxidant response element (ARE) signaling pathway measured by Nrf2-dependant transcriptional activity - cell viability counter screen (AID 720653; active = well fitted curve in the direction sought with a large enough effect in the repeat runs; an effect the other way counts as inactive or inconclusive; note: % is set by controls: 0 for no effect and ±100 for the full control effect); conditions: ARE-bla HepG2 viability, CellTiter-Glo ATP luminescence, 16 h; stronger effect = lower value
In short: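 Cytotoxicity counter screen: intracellular ATP quantified by CellTiter-Glo luminescence in the same ARE-bla HepG2 plates, after 16 h compound exposure and a 2 h beta-lactamase substrate step.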

[17] = qHTS assay for cell viability of HEK293 cells (AID 743288); conditions: ATP luminescence (CellTiter-Glo), 18 h; max response: stronger effect = lower value; note: % is set by controls: 0 for no effect and ±100 for the full control effect; nearly all actives have a fitted effect of over 50% in size
In short: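 Luminescent ATP quantitation served as the viability read-out. Cells (parental HEK293, 2,000/well) received compounds after at least 5 h at 37 C and were exposed for 18 h before a 30 min room-temperature reagent step.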

[18] = qHTS assay for cell viability of the p53RE-bla HCT-116 cell line (AID 743292); conditions: p53RE-bla HCT-116 viability, ATP luminescence, 16 h; series mostly up to 95 µM; note: % is set by controls: 0 for no effect and ±100 for the full control effect; nearly all actives have a fitted effect of over 55% in size
In short: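 Compound-exposed HCT-116 (p53RE-bla) cells, 4,000 per well, were kept 16 h at 37 C following a 5 h preincubation. Cell number was estimated from total ATP by CellTiter-Glo luminescence read after 30 min at room temperature.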

[19] = biological target: Voltage-gated inwardly rectifying potassium channel KCNH2 (Homo sapiens) (UniProt Q12809); assay: qHTS Assay for Small Molecule Inhibitors of the Human hERG Channel Activity (AID 588834); conditions: U2OS BacMam hERG, FluxOR thallium flux fluorescence; series mostly up to 92.2 µM;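 note: top concentration of the series differs between compounds; % is set by controls: 0 for no effect and ±100 for the full control effect; lower thallium flux fluorescence means stronger hERG block; nearly all actives have a fitted effect of over 50% in size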
Chain of Voltage-gated inwardly rectifying potassium channel KCNH2 (Homo sapiens) (Q12809 whole entry, looked up): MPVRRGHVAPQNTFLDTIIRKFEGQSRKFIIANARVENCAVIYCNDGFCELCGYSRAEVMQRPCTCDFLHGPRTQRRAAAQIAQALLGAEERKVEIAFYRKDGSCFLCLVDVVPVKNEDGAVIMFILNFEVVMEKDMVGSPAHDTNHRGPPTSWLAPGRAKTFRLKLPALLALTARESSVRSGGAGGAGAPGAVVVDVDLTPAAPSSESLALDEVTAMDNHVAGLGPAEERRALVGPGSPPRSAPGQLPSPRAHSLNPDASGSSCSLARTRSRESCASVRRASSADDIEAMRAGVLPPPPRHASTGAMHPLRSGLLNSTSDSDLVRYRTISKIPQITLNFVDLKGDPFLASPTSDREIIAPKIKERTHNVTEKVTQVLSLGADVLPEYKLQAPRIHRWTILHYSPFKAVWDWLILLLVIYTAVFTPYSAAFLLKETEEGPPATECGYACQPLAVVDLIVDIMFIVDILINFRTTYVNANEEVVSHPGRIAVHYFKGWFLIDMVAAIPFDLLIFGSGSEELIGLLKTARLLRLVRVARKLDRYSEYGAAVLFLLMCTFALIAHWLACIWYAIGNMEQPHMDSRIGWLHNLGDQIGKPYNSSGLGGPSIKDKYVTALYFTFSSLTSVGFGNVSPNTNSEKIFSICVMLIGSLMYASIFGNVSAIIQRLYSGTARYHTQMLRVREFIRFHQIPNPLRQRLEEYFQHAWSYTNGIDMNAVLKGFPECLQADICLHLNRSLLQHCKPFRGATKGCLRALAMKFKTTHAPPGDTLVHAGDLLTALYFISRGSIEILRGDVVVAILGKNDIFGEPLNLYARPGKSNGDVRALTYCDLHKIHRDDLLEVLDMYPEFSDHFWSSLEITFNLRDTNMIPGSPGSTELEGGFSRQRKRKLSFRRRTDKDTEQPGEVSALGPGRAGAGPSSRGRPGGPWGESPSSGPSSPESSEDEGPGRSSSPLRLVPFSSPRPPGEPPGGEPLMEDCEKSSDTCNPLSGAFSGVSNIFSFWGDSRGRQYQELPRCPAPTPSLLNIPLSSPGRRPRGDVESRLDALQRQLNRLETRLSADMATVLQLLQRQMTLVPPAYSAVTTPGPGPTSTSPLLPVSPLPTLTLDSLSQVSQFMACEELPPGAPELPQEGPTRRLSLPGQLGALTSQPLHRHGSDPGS
In short: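 Blockade is seen as reduced FluxOR thallium-flux fluorescence in U2OS cells expressing hERG from a BacMam construct, in Opti-MEM with 2% FCS. Concentration-response data fitted to the Hill equation for AC50.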

ClC(Cl)=C(c1ccc(Cl)cc1)c1ccc(Cl)cc1
inactive: Potency [1] > 92 µM | Potency [2] > 92 µM | activity change, negative = cytotoxicity [3] 7.39% and -2.45% | Potency [4] | activity change, negative = cytotoxicity [5] -4.32% [at 91.7 µM] and -7.69% [at 91.7 µM] | outcome [6] | outcome [7] | outcome [8] | outcome [9] | outcome [10] | outcome [11] | outcome [12] | outcome [13] | Potency [14] | outcome [15] | max response [16] 6.47% and -9.67% and -6.97% | max response [17] -14.7% and -6.72% and -17.4% | Potency [18]

C=CCc1ccc(OC)cc1
inactive: Potency [1] > 92 µM | Potency [2] > 92 µM | activity change, negative = cytotoxicity [3] 3.06% | Potency [4] | activity change, negative = cytotoxicity [5] -9.51% [at 91.7 µM] | outcome [6] | outcome [7] | outcome [8] | outcome [9] | outcome [10] | outcome [11] | outcome [12] | outcome [13] | Potency [14] | Potency [19] | outcome [15] | max response [16] 2.85% | max response [17] 2.04% | Potency [18]

COP(=S)(OC)Oc1ccc([N+](=O)[O-])cc1
inactive: Potency [1] > 92 µM | Potency [2] > 92 µM | activity change, negative = cytotoxicity [3] -18.8% | Potency [4] | activity change, negative = cytotoxicity [5] -3.77% [at 91.7 µM] | outcome [6] | outcome [7] | outcome [8] | outcome [9] | outcome [10] | outcome [11] | outcome [12] | outcome [13] | Potency [14] | Potency [19] | outcome [15] | max response [16] 0.527% and -8.08% | max response [17] -1.38% and -0.0798% | Potency [18]

CC(C)[C@@]1(NC(=O)[C@@H]2C[C@@H]3c4cccc5[nH]cc(c45)C[C@H]3N(C)C2)O[C@@]2(O)C3CCCN3C(=O)[C@H](Cc3ccccc3)N2C1=O (stereo partly drawn)
inactive: Potency [19]

O=C(OC1CCN(CCCl)CC1)C(c1ccccc1)c1ccccc1
inactive: Potency [19]
